Source: PubChem BioAssay
An excerpt weighted towards active compounds, which were near 4% of everything screened.
esBAF inh – SWI/SNF esBAF complex inhibition | mouse ES cells, Bmi1-luciferase knock-in reporter, 24 h; 100% = twice the neutral-well signal | hit rate 2% among 350,000 | reporter increase, % at 12.5 µM; in the data active = activation above about 40%; inconclusive = no clear call, values can overlap the other calls;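 note: 0% = median of the plate's neutral control wells and 100% = double that signal; a rise in the Bmi1 reporter signal indicates esBAF inhibition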
EWS-Fli block – inhibitors of EWS/Fli oncoprotein transcriptional activity; A673 NR0B1-luciferase reporter, viability-normalised; inhibition, % at 12.6 µM; hit rate 0.67% among 350,000; AID 651661;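 active = mean inhibition of at least 50% after viability correction, with every replicate also passing that limit; inconclusive = mean reaches 50% but only one of two replicates passes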;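 note: firefly luciferase signal divided by Alamar Blue viability fluorescence both relative to DMSO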
MITF TRPM1 inh – reduces MITF-dependent TRPM1 promoter luciferase signal; hit rate 0.83% among 330,000; inhibition, % at 12.5 µM; AID 488899; SK-MEL-5 TRPM1 promoter luciferase, 24 h;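 active = mean inhibition across replicates of 60% or more, whatever share of single replicates reaches that level; inconclusive = some that reach 60%, reason not given; inactive = mean inhibition across replicates below 60%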
PAX8 reporter – lowers PAX8-driven luciferase in RMG-I cells; RMG-I TPO-luciferase reporter, SteadyGlo, 24 h; inhibition, % at 12.6 µM; hit rate 1.2% among 360,000;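 active = mean replicate inhibition at least 60% with every replicate also reaching 60%; inconclusive = only one of the two criteria is met; inactive = mean below 60% and not all replicates reaching 60%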;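 note: luciferase light reporting Pax8 driven TPO promoter activity; plate controls were median of neutral control wells for no effect and mitoxantrone controls for full effect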
Wnt act – activates Wnt/beta-catenin signaling in a reporter cell assay | hit rate 1.2% among 300,000 | AID 743398 | activation, % at 9.35 µM | activator, plate reader; in the data active = activation above about 30%, passing the limit was not always enough; inconclusive = no clear call, values can overlap the other calls;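 note: 0% = neutral control wells and 100% = positive control wells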
MITF TRPM1 HTS – activators of MITF-driven TRPM1 promoter activity in SK-MEL-5 cells; SK-MEL-5 TRPM1-promoter luciferase, 24 h; % of positive control, neutral wells = 0; activation, % at 12.5 µM; hit rate 0.75% among 300,000;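 active = mean activation of at least 80% with every replicate also reaching 80%; inconclusive = mean reaches 80% but some replicate falls short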;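 note: 0% = neutral control wells and 100% = parthenolide positive control wells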
The depositor's hits bear a star; ? = inconclusive; . = no result given.

SMILES | esBAF inh | EWS-Fli block | MITF TRPM1 inh | PAX8 reporter | Wnt act | MITF TRPM1 HTS
CCN1CCN(c2ccc(NC(=O)c3ccco3)cc2Cl)CC1 | 36.0 | -92.2 | -57.8 | -111.3 | 15.4 | 62.5
Cc1ccc(C(=O)c2coc3c2C(=O)C(=O)c2ccccc2-3)cc1 | 41.9* | . | -67.4 | . | . | 71.3
Cc1nn(Cc2ccccc2Cl)c(Cl)c1C(=O)NCCc1ccccc1 | 5.4 | -17.0 | -47.6 | -131.0 | 47.1* | 60.3
Cc1ccccc1Nc1nc(N)nc(COC(=O)c2ccco2)n1 | 77.1* | -95.2 | -51.9 | -184.3 | -3.1 | 49.8
CC(=O)N1CCN(C(=O)c2[nH]c(C(F)(F)F)nc2-c2ccccc2)CC1 | 2.7 | 7.6 | . | -0.5 | -0.7 | .
Cc1noc(C)c1NC(=O)NCC[C@@H]1CC[C@H](NC(=O)Nc2cccc(F)c2)[C@H](CO)O1 | 2.3 | -8.0 | . | 1.0 | . | .
Cc1noc(C)c1NC(=O)Nc1ccc2c(c1)C(=O)N([C@H](C)CO)C[C@H](C)[C@@H](CN(C)C(=O)Nc1cccc3ccccc13)OCCCC[C@H](C)O2 | 1.0 | -5.8 | . | -7.2 | . | .
CCC(=O)N1[C@H](C(=O)OC)[C@@H](CO)[C@@H]2Cn3c(ccc(/C=C/c4ccccc4)c3=O)[C@@H]21 | 0.9 | 1.6 | . | 9.3 | . | .
O=C(CSc1ccccn1)Nc1ccccc1F | . | . | -19.8 | -67.5 | -1.8 | 20.6
Nc1ncnc2c1ncn2[C@@H]1O[C@H](CO)[C@@H](O)[C@H]1O | 5.6 | -6.6 | -11.8 | -10.1 | 0.8 | 11.1
CCN(CC)C(=O)c1nc(-c2cccc3ccccc23)no1 | 70.1* | -74.5 | . | -119.8 | 75.0* | .
O=C(Nc1ccc2c(c1)OCO2)C1CC(c2ccccc2O)=NO1 (stereo not drawn) | 24.9 | -4.5 | -6.0 | -3.4 | 1.1 | .
CCOC(=O)N1CCN(C(=O)c2ccc3oc(CCCc4ccccc4)nc3c2)CC1 | 80.9* | . | -33.2 | -208.2 | 33.9* | 38.1
C[C@@H]1CN([C@H](C)CO)S(=O)(=O)c2ccc(C3=CCCC3)cc2O[C@H]1CN(C)Cc1ccncc1 | -3.5 | 5.3 | . | . | . | .
Cc1csc(N/N=C/c2ccc([N+](=O)[O-])cc2)n1 | 52.6* | -66.8 | -69.2 | -143.3 | 11.8 | .
CCN1CCN(c2ccc(NC(=O)c3cccc(F)c3)cc2Cl)CC1 | 33.3 | -88.9 | -123.7 | -75.5 | 8.5 | 127.8*
CCCC(=O)Nc1ccc2c(c1)C(=O)N(C)C[C@@H](OC)[C@H](C)CN(Cc1nccs1)[C@H](C)CO2 | 1.9 | 3.2 | . | -4.6 | . | .
COc1ccc(C(=O)Nc2ccc3c(c2)OC[C@H](C)N(C(C)=O)C[C@H](C)[C@H](OC)CN(C)C3=O)cc1 | -4.9 | -7.6 | . | . | . | .
CC(C)(C)c1ccc(/C=C/C(=O)N2CCc3ccccc3C2)cc1 | -1.2 | -6.3 | -12.7 | . | -0.8 | 10.4
O=C(C[C@@H]1C[C@H]2c3cc(NS(=O)(=O)c4ccc(F)cc4)ccc3O[C@H]2[C@@H](CO)O1)NCc1ccc(-c2ccccc2)cc1 | -1.7 | -10.1 | . | 73.5* | . | .
Cn1c(/C(C#N)=C(\O)c2ccc([N+](=O)[O-])s2)nc2ccccc21 | 22.7 | -34.4 | -14.7 | 20.2 | 5.2 | 12.2
COC(=O)C[C@H]1CC[C@H]2[C@@H](COc3ccc(NS(=O)(=O)c4ccccc4Cl)cc3C(=O)N2C)O1 | . | 9.4 | . | . | . | .
O=C(Cc1ccncc1)Nc1ccc2c(c1)[C@@H]1C[C@@H](CC(=O)NC3CCCC3)O[C@H](CO)[C@@H]1O2 | 0.8 | 0.0 | . | -9.5 | . | .
CNC[C@H]1OCCCC[C@@H](C)Oc2ccc(N)cc2C(=O)N([C@@H](C)CO)C[C@H]1C | -2.5 | -1.8 | . | 0.6 | . | .
CCN(CC)c1ccc2nc3ccccc3[n+](CC)c2c1 | -66.4 | . | 66.5* | . | . | .
SMILES | esBAF inh | EWS-Fli block | MITF TRPM1 inh | PAX8 reporter | Wnt act | MITF TRPM1 HTS
O=C(Nc1ccc([N+](=O)[O-])cc1)c1ccccc1F | . | -88.0 | -66.1 | -165.3 | 22.8 | 69.4
Cc1ccc(C(=O)Nc2nc(=O)n(C)s2)cc1 | 23.1 | . | -32.4 | . | -4.4 | 34.5
CCCCNC(=O)/C(=C/c1ccccc1)NC(C)=O | -7.5 | -4.8 | 0.3 | 138.8* | 0.2 | 1.5
O=C(N/N=C/c1ccc(OCc2ccccc2)cc1)c1cccs1 | 48.3* | . | -57.1 | -99.9 | . | 54.9
O=C(Cc1ccccn1)N[C@H]1CC[C@@H](CCn2cc(-c3ccccc3)nn2)O[C@H]1CO | 6.5 | 6.2 | . | 6.8 | . | .
Cc1noc(C)c1S(=O)(=O)Nc1ccc2c(c1)C(=O)N([C@H](C)CO)C[C@H](C)[C@H](CN(C)Cc1ccc(Cl)c(Cl)c1)OCCCC[C@@H](C)O2 | -2.5 | -0.7 | . | -11.9 | . | .
COc1ccc(NC(=O)CSc2ccccn2)c([N+](=O)[O-])c1 | ? | 2.7 | . | -70.1 | 38.9* | .
CC(C)Cc1nnc(NC(=O)CCS(=O)(=O)c2ccc(Cl)cc2)s1 | -10.0 | . | 6.6 | 70.6* | -2.7 | -3.8
COC(=O)c1c(NC(=O)/C=C/C(=O)O)sc(Cc2ccccc2)c1C | 1.0 | . | 19.6 | . | . | -16.5
Cc1ccc(C(=O)Nc2cccc(O)c2)cc1S(=O)(=O)N1CCCCCC1 | 57.3* | -119.7 | -100.2 | -103.6 | 20.2 | ?
O=C1C(=Cc2ccco2)CCCC1=Cc1ccco1 | 57.1* | -93.5 | -56.8 | -79.2 | 2.6 | 53.0
Cc1ccc(-c2ccc3c(c2)O[C@H](CN(C)Cc2cccnc2)[C@H](C)CN([C@@H](C)CO)S3(=O)=O)cc1 | -3.5 | 9.2 | . | . | . | .
Clc1ccc2c(N/N=C/c3ccccc3Br)ccnc2c1 | . | 10.2 | 83.4* | 20.0 | 2.4 | -83.6
C[C@H]1CCCCO[C@H](CN(C)S(=O)(=O)c2ccccc2)[C@@H](C)CN([C@@H](C)CO)C(=O)c2cc(NS(=O)(=O)c3ccc(Cl)cc3)ccc2O1 | 2.0 | 13.1 | . | 100.2* | . | .
CC(C)NC(=O)Nc1ccc2c(c1)C(=O)N([C@@H](C)CO)C[C@@H](C)[C@@H](CN(C)C(=O)Nc1ccccc1)OCCCC[C@@H](C)O2 | . | . | . | -3.1 | . | .
O=C(N/N=C/c1ccccn1)c1cccc([N+](=O)[O-])c1 | . | -4.3 | 8.2 | -11.0 | -1.0 | -5.9
Clc1ccc(SCc2cn3ccccc3n2)cc1 | . | -101.6 | -90.4 | -187.2 | 15.8 | ?
OCc1cn(-c2ccccc2)nc1-c1ccco1 | 42.0* | . | -33.8 | . | . | 38.7
COC(=O)C(C(=O)OC)c1ccc(NC(=O)c2cccc(Cl)c2)cc1 | . | 15.1 | -28.7 | -56.8 | 17.6 | 31.1
O=C(CCl)Oc1ccc2occ(C(=O)c3cccs3)c2c1 | 93.4* | . | -42.4 | . | . | 44.3
COCc1cc(C)nc2sc(C(=O)NN)c(-n3cccc3)c12 | . | 3.1 | 4.5 | 61.3* | -0.5 | 1.1
Cc1ccc(C(=O)O/N=C(\N)c2ccccn2)cc1C | -71.4 | 74.4* | 52.5 | 82.6* | -8.0 | -54.5
